# Measurements: PubChem BioAssay (NCI)
# This is part of a sample that, as a whole, favours compounds with a hit. Of some 83,000 tested, about 20% had one in any assay.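 The endpoint reported here, percent growth, reads 100 for growth as untreated, 0 for no net growth and -100 for all cells dead.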 Values without a mark were called inactive. The source made the active and inactive calls. Rule for the calls: active = growth percent below 10; inactive = the rest.
# System: HL-60(TB) leukemia
# Test: NCI-60 one-dose screen, 48 h (100 = growth as untreated, 0 = no growth, -100 = all killed)
# Conditions: 10 µM unless noted
row,SMILES,growth
1,Cc1ccc(C2=NN3C(C2)c2cc(Br)ccc2OC32CCN(Cc3ccccc3)CC2)o1 (stereo not given),90.4%
2,O=C(Nc1ccc(N2CCNCC2)cn1)c1[nH]ncc1Nc1ncnc2sccc12,76.7%
3,COc1ccc(N2CCN(C(=O)c3sc4nc(C)c(Br)c(C)c4c3N)CC2)cc1,95.7%
4,FC(F)(F)c1cccc(-c2cn3c(ccc4ccccc43)n2)c1,114%
5,Cc1ccc(NC(=O)c2[nH]c(SCCN(C)C)nc2-c2ccc(F)cc2)cc1Nc1ccc2ncn(C)c(=O)c2c1,19.3%
6,Cc1ccc(C)c2c(C)c(C(=O)Nc3cccc(-n4cccn4)c3)oc12,87.9% [50 µM]
7,COc1ccc(-c2cc(-c3ccc(Cl)cc3)nc(SCCCC(=O)NO)n2)cc1,-22.9% (active)
8,O=C(NCc1ccco1)C1CCN(S(=O)(=O)c2ccc(Cl)cc2)CC1,19.1%
9,Nc1ncnc2c1ncn2C1(CO)OCC(O)C(O)C1O (stereo not given),95.9%
10,Clc1ccc2c(c1)NC1(CCSc3ccccc31)n1nccc1-2 (stereo not given),97.4%
11,CO[C@]12C=C/C(=C(/C(=O)OCc3cccnc3)C(=O)CCCCCCCC[C@]3(OC)C=C/C(=C(/C(=O)OCc4cccnc4)C(=O)CCCCCCCC1)O3)O2,-29.3% (active)
12,Clc1ccc2c(c1)C[C@H]1C[C@@H](c3cccs3)N2O1,107%
13,COc1ccc2c(CCCc3ccc(Cl)cc3Cl)c3[n+](cc2c1OC)CCc1cc2c(cc1-3)OCO2,-41.4% (active)
14,O=C1CSC(c2ccccc2O)N1c1nnc(Cn2cnnc2)o1 (stereo not given),61.1%
15,CC(=O)c1cc(C(=O)c2ccc3c(c2)Sc2ccccc2N3)n2ccccc12,14.3%
16,CC1(C)[C@@H](O)CC[C@]2(C)[C@H]3CC[C@@H]4[C@H]5[C@H](C(=O)/C=C/c6ccc(C(F)(F)F)cc6)CC[C@]5(CO)CC[C@@]4(C)[C@]3(C)CC[C@@H]12,28.1%
17,O=C1CN(c2ccccc2)C(=O)C1C(=O)Nc1ccc(Cl)c(Cl)c1 (stereo not given),7.75% [100 µM] (active)
18,Cc1ccc2nc3nc4ccc[nH]c4cc3c2c1,124%
19,CCC(C)NCc1ccccc1 (stereo not given),94.6%
20,COc1cc(N2C(=O)[C@H](Cl)C2c2ccc(SC)cc2)cc(OC)c1OC (stereo not given in full),-36.1% (active)

row,SMILES,growth
1,Cc1nn(-c2ccc(-c3ccc(OC(F)(F)F)cc3)cc2)c2nc(Cc3ccccc3)nc(N)c12,88.3%
2,O=C(Nc1cccc2c1C(=O)c1cccc(Nc3cccc4c3C(=O)c3cccc(NC(=O)c5ccccc5)c3C4=O)c1C2=O)c1ccccc1,118%
3,CCSC1=CC(=O)c2ccccc2C1=O,50.9%
4,O=C(c1nc2ccccc2[nH]1)C1[C@@H](c2cccc(O)c2)C2CC3CCCCC3N2[C@@]12C(=O)Nc1cc(Cl)ccc12 (stereo not given in full),6.59% (active)
5,NC(=O)c1c(NC(=O)c2cccc(C(F)(F)F)c2)sc2c1CCC(=O)C2,-11.6% (active)
6,NC(=O)c1nc2c([nH]c1=O)CCCC2,101%
7,COc1ccc2c(c1)c(-c1noc(-c3cn(C)c4ncc(F)cc34)n1)cn2C,84.6%
8,CSc1nnc2c(=O)n(C)c(=O)n(C)c2n1,161%
9,O=[N+]([O-])c1ccc(N/N=C/C2CCCCCC2)c([N+](=O)[O-])c1,97.1%
10,Clc1cc2c(nn1)Nc1ccccc1S2,102%
11,CC(=O)N1C/C(=C/c2ccc(Cl)cc2)C(=O)/C(=C/c2ccc(Cl)cc2)C1,4.97% (active)
12,COc1cc([C@@H]2c3cc4c(cc3[C@H](OC3OC5COC(c6ccccc6)OC5C(O)C3O)[C@H]3COC(=O)[C@H]23)OCO4)cc(OC)c1OC (stereo not given in full),-33.6% (active)
13,CCOC(=O)n1cc(C2=C(c3ccc(OC)c(OC)c3)COC2=O)c2ccccc21,-28.7% (active)
14,O/N=C1\CCC2CCCCC2C1 (stereo not given),98.8%
15,COc1ccc(-n2nnnc2-c2cn[nH]c2C(F)(F)F)cc1,98.3%
16,Clc1ccc2nc3nc4ccc[nH]c4cc3c2c1,88.2%
17,O=C(CCCl)OCCOc1ccccc1,101%
18,CCC(C#N)(CC)c1ccccc1,102%
19,CC(=O)Nc1cccc(-c2ccc3c(c2)NC(=O)/C3=C\c2ccc[nH]2)c1,20.2%
20,CCCC(=O)Nc1ccccc1C(=O)O,94.1%
